Out of some 16,000 compounds screened, about 5,800 (36%) were called active. Roughly 23% stayed inconclusive and do not appear here. This is one part of the list. Unmarked numbers belong to inactive results. Calls follow the shape of the dose curve; as a rule, active = well fitted curve in the direction sought with a large enough effect; inconclusive = small, poorly fitted or top-dose-only effect, or effect the other way; inactive = no such curve, though single readings can be large or run the other way.
What follows are compounds tested against Cytochrome P450 2C19 (Homo sapiens) (UniProt P33261) (assay: Cytochrome panel assay with activity outcomes). Settings: recombinant CYP, pro-luciferin dealkylation, luminescence, p450-cyp2c19; series mostly up to 57.1 µM.
Sequence of Cytochrome P450 2C19 (Homo sapiens) (P33261 whole entry, looked up): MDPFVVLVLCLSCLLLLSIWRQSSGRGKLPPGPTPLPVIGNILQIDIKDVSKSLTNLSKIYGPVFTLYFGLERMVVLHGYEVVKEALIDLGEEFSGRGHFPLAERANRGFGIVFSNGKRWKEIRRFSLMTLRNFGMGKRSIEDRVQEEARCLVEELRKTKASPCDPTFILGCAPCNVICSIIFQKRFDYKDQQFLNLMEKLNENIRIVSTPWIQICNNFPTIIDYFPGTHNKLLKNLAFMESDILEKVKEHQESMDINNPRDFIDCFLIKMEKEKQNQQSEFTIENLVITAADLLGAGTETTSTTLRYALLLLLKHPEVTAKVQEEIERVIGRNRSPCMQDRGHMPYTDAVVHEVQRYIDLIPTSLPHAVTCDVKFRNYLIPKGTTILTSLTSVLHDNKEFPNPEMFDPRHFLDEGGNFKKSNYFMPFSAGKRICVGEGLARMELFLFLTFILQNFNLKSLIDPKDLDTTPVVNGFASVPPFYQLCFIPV
For `Cc1cc(C(=O)CSC(=S)SC(C)(C)C)ccc1Cl`, the AC50 was 1 µM (active).
With `COc1ccc(CCN2C(=O)C(O)=C(C(=O)c3ccco3)C2c2cccs2)cc1OC` (stereo not drawn) the AC50 was “inactive”.
For `O=C(Cn1cccc1C(=O)c1ccccc1)NCc1cccs1`, the AC50 was 2.82 µM (active).
`COc1ccc(C=O)cc1COc1ccc(C)cc1[N+](=O)[O-]` was tested, and the AC50 was 2.24 µM (active).
In the case of `Cc1cc(C(F)(F)F)n2nc(-c3cnn(C)c3C(F)(F)F)c(Cl)c2n1`, the AC50 is reported as 1.78 µM (active).
Compound `C(=Nc1cnc2ccccc2c1)c1ccc2ccccc2n1` has an activity, negative = inhibition of 34% [at 11.4 µM].
`COc1cccc([C@H](O)Cn2cc(-c3ccc(CON=C(C)C)cc3)nn2)c1` showed an activity, negative = inhibition of 6.04% [at 11.4 µM].
In the case of `C=CCNCCCCOc1c(Cl)cc(C)cc1Br`, the AC50 is reported as 8.91 µM (active).
In the case of `CCCCC[C@H](O)c1cccc(OCc2ccc3ccccc3n2)c1`, the AC50 is reported as 6.31 µM (active).
In the case of `CCn1c(CNC(=O)COc2ccc(C(C)C)cc2)nnc1SCC(=O)Nc1cc(F)ccc1C`, the AC50 is reported as 28.2 µM (active).
With `Cc1cccc(CNc2ncncc2-c2cccc(C#N)c2)c1` the AC50 was 3.98 µM (active).
For `Cc1nc2ncnn2c(C)c1CCC(=O)NCCC1=CCCCC1`, the AC50 was “inactive”.
For `CC(C)NC(=O)N1CCC2(CC1)CCN(C(=O)c1cccc(F)c1)CC2`, the AC50 was “inactive”.
In the case of `COc1ccc(CO/N=C/c2c(C)[nH]c(=O)[nH]c2=O)cc1`, the AC50 is reported as “inactive”.
`CCN(CC)c1ccc(NC(=O)c2cnn(CC)c2)cc1` was tested, and the AC50 was 28.2 µM (active).
With `CC(=O)OC[C@@H]1O[C@@H](O/N=C2/C[C@@H](O)[C@@H](O)[C@@H]3[C@@H]4C(=O)N(C[C@@H]5CCCO5)C(=O)[C@H]4CC[C@H]23)[C@H](OC(C)=O)[C@H](OC(C)=O)[C@@H]1OC(C)=O` the activity, negative = inhibition was -5.2% [at 11.4 µM].
With `COC(=O)C(Cc1ccc(OC(=O)c2ccc(C(F)(F)F)cc2)cc1)N1Cc2ccccc2C1=O` (stereo not drawn) the AC50 was 14.1 µM (active).
`C/C(CC/C(C)=N/O)=N/O` showed an activity, negative = inhibition of 6.8% [at 11.4 µM].
In the case of `OCCNc1nc(SCc2ccccc2)nc2sc3c(c12)CCC3`, the AC50 is reported as 2.82 µM (active).
With `O=C(O)CCC(=O)N1CCc2cc(S(=O)(=O)N3CCCCC3)ccc21` the AC50 was “inactive”.
`O=C(Nc1cccnc1)C1COc2ccccc2O1` (stereo not drawn) was tested, and the AC50 was 11.2 µM (active).
`N#CCCn1c(=O)c(CCc2ccccc2)nc2cnc(Oc3ccccc3)nc21` was tested, and the AC50 was 31.6 µM (active).
For `C=CC(=O)NC(C)(C)Cc1ccccc1`, the AC50 was 14.1 µM (active).
In the case of `O=C(c1ccc2c(c1)N(Cc1ccc(F)cc1)C(=O)CS2)N1CCOCC1`, the AC50 is reported as 7.08 µM (active).
In the case of `O=C(c1cc(Br)ccc1O)c1cc(Br)ccc1O`, the AC50 is reported as 0.2 µM (active).
With `O=C(CSc1n[nH]c(-c2ccccc2O)n1)N1CCCc2ccccc21` the AC50 was 2.51 µM (active).
With `CCCc1cc(C(=O)Cc2nc3ccccc3s2)c(O)cc1O` the AC50 was 0.126 µM (active).
In the case of `CCOc1ccccc1NC(=O)CSc1nnc(-c2cnccn2)n1C`, the AC50 is reported as 15.8 µM (active).
For `N#Cc1ccc(CN2CC3(CCN(C(=O)c4cccc(F)c4)CC3)C2)cc1`, the AC50 was 2 µM (active).
`CO[C@H]1COC(=O)[C@H]2CCCN2C(=O)[C@@H](C)COC(=O)C/C=C\[C@@H]1C` gave an activity, negative = inhibition of 43.2% [at 11.4 µM].
`Cc1cc2c(cc1S(N)(=O)=O)S(=O)(=O)CCC2` was tested, and the AC50 was “inactive”.
In the case of `COC(=O)c1[nH]c2cc(OC)ccc2c1NC(=O)CCN1CCSCC1`, the AC50 is reported as “inactive”.
For `Cc1cc(C)n2nc(SCc3cc(=O)oc4ccc5ccccc5c34)nc2n1`, the AC50 was 8.91 µM (active).
`CSCC[C@@H]1NC(=O)C/C=C\[C@@H](C)COC(=O)[C@H](C)COC1=O` showed an activity, negative = inhibition of -10.8% [at 11.4 µM].
In the case of `O=C(O)[C@@H]1[C@@H]2C[C@H]3c4[nH]c5ccccc5c4CCN3C[C@@H]2CC[C@@H]1O`, the AC50 is reported as “inactive”.
For `O=c1c(CCc2ccccc2)nc2cncnc2n1Cc1ccccc1Cl`, the AC50 was 5.01 µM (active).
For `COc1cccc(-c2nc(NCc3ccccc3OC)c3ccccc3n2)c1`, the AC50 was 7.94 µM (active).
With `Cc1nn(-c2ccccc2)c(N2CCCCC2)c1/C=N/O` the AC50 was “inactive”.
`NC[C@](O)(CS(=O)(=O)O)c1ccc(Cl)cc1` was tested, and the AC50 was “inactive”.
`N#C/C(=C\N1CCNC1=S)C(=O)c1ccc2ccccc2c1` showed an activity, negative = inhibition of -10.2% [at 11.4 µM].
In the case of `COc1ccccc1CNc1cc(-c2ccc(C(=O)N(C)C)cc2)ncn1`, the AC50 is reported as “inactive”.
`COc1ccc(OCCn2c(C)c(/C=N/n3cnnc3)c3ccccc32)cc1` was tested, and the AC50 was 0.355 µM (active).
`CCC/C=C(\CCC)C(NS(=O)(=O)c1ccc(-c2ccccc2)cc1)c1ccc(C(=O)OC)cc1` (stereo not drawn) was tested, and the AC50 was 1.26 µM (active).
With `COc1ccc2c(c1)c(CC(=O)O)c(C)n2C(=O)c1ccc(Cl)cc1` the AC50 was “inactive”.
With `O=C(NCCNC[C@@H](O)COc1ccc(O)cc1)N1CCOCC1` the AC50 was “inactive”.
`Cc1cc(C(C#N)c2cccc(Cl)c2)n2ncnc2n1` (stereo not drawn) was tested, and the AC50 was 28.2 µM (active).
For `COc1cccc(-n2ccnc2SCC(=O)Nc2nccs2)c1`, the AC50 was 8.91 µM (active).
`CC(=O)OC[C@H]1O[C@@H](O/N=C(\C)CCN2CCc3nc(-c4ccccc4)c(-c4ccccc4)cc3C2)[C@H](OC(C)=O)[C@@H](OC(C)=O)[C@H]1OC(C)=O` was tested, and the activity, negative = inhibition was 6.61% [at 11.4 µM].
For `Cc1ccc(OCCNC(=O)c2cncc(Br)c2)cc1C`, the AC50 was 6.31 µM (active).
In the case of `COc1cc(N)c(Cl)cc1C(=O)NC1CCN(Cc2ccccc2)CC1`, the AC50 is reported as “inactive”.
For `Cc1ccccc1CSc1nnc(-c2cccs2)n1Cc1ccco1`, the AC50 was 1.41 µM (active).
`Cc1sc2ccccc2[n+]1CCC(=O)O` showed an activity, negative = inhibition of 13.1% [at 11.4 µM].
With `NCCCC(=O)O` the AC50 was “inactive”.
In the case of `CC(=O)N[C@H](c1ccccc1)[C@@]1(C)C[C@@H]1[C@@H](C)C(=O)Nc1ccc2ccccc2c1`, the AC50 is reported as 5.01 µM (active).
With `CCOC(=O)c1[nH]c(C)c(/C(O)=C2\C(=O)C(=O)N(CCN3CCOCC3)C2c2cccs2)c1C` (stereo not drawn) the AC50 was 8.91 µM (active).
With `CC(C)(C)NC[C@H](O)c1cc(O)cc(O)c1` the AC50 was “inactive”.
In the case of `CC(C)NC[C@@H](O)COc1ccc(CCOCC2CC2)cc1`, the AC50 is reported as “inactive”.
In the case of `CC(C)(C)c1[nH]nc2c1C(c1ccc(OC(=O)c3ccco3)cc1)C(C#N)=C(N)O2` (stereo not drawn), the AC50 is reported as “inactive”.
In the case of `Cc1ccc(-c2[nH]n3c(=O)c4c(nc3c2C)CCCC4)cc1`, the AC50 is reported as 3.98 µM (active).
With `Cc1ccc(C)n1CCN1CCN(CC(=O)Nc2cc(C(F)(F)F)ccc2Cl)CC1` the AC50 was 10 µM (active).
With `CCOC(=O)c1ccc2nc(C)c(CCC(C)=O)c(Cl)c2c1` the AC50 was 5.62 µM (active).
`O=S(=O)(O)[C@@H](c1ccccc1)[C@@H](O)c1ccccc1` showed an activity, negative = inhibition of 3.73% [at 11.4 µM].
For `Cc1cc(=O)[nH]c2c1c(C)nn2C1CCOC(C)(C)C1` (stereo not drawn), the AC50 was “inactive”.
In the case of `O=C(NCCNc1ccc([N+](=O)[O-])cc1)c1ccccc1Br`, the AC50 is reported as 7.94 µM (active).
Compound `O=C1[C@@H]2[C@H]3[C@H](O)[C@H](O)C/C(=N/OCc4ccccc4)[C@@H]3CC[C@H]2C(=O)N1c1ccc(F)cc1F` has an activity, negative = inhibition of -20.4% [at 11.4 µM].
For `CCCc1cc2c(n1CCc1ccc(Cl)cc1)C(C)C1CN(C(=O)c3ccccc3)C(C)(C(=O)OC)C21` (stereo not drawn), the AC50 was 6.31 µM (active).
For `CS(=O)(=O)Nc1cccc(-c2nc(N3CCNCC3)c3ccccc3n2)c1`, the AC50 was “inactive”.
For `Cc1ccc(C2C3=C(CCCC3=O)Nc3nc(SCC(=O)NCc4ccco4)[nH]c(=O)c32)cc1` (stereo not drawn), the AC50 was “inactive”.
With `O=C(CSc1nnc(CNc2ccc(F)cc2)o1)N1c2ccccc2Sc2ccccc21` the AC50 was 2.82 µM (active).
For `Oc1cc2c(cc1O)CN(C(=S)NCCc1ccc(Cl)cc1)CCC2`, the AC50 was 0.316 µM (active).
For `COCCNc1nc(-c2ccccc2C)nc2ccccc12`, the AC50 was “inactive”.
For `CN(C)c1ncc2nc(-c3ccc(F)cc3)c(=O)n(CCc3ccccc3)c2n1`, the AC50 was “inactive”.
In the case of `C/C(N)=C(/C#N)C(=O)CSc1nnc(COc2cc(C)ccc2C)o1`, the AC50 is reported as 3.55 µM (active).
For `O=S(=O)(c1ccc(F)cc1)N1CC2CCCN2c2ccc(C(F)(F)F)cc21` (stereo not drawn), the AC50 was 2.24 µM (active).
Work on `CC(C)(CCc1nc2ccccc2[nH]1)C(=O)O` yielded an activity, negative = inhibition of -0.413% [at 11.4 µM].
With `COc1cc(NCCC(=O)O)c2ncccc2c1` the activity, negative = inhibition was -14.2% [at 11.4 µM].
For `O=C(OCc1ccc(Cl)cc1Cl)c1cccnc1Cl`, the AC50 was 0.355 µM (active).
In the case of `CCCn1c(-c2ccccc2)nc2c(=O)n(C)c(=O)[nH]c21`, the AC50 is reported as “inactive”.
In the case of `COc1cccc(-c2[nH]nc3c2C(c2ccc(C)o2)C(C#N)=C(N)O3)c1` (stereo not drawn), the AC50 is reported as 1.78 µM (active).
In the case of `Cc1cc2nc(C3CCCN(C(=O)NCc4ccccc4)C3)[nH]c2cc1C` (stereo not drawn), the AC50 is reported as 20 µM (active).
In the case of `C[C@@H](CN1CCC(Cc2ccccc2)CC1)[C@H](O)c1ccc(O)cc1`, the AC50 is reported as “inactive”.
With `O=C(Cc1ccccc1[N+](=O)[O-])NCCSCc1c(F)cccc1Cl` the AC50 was 2.51 µM (active).
`COc1ccccc1NC(=O)COC(=O)c1ccc(S(=O)(=O)NCc2ccco2)cc1` was tested, and the AC50 was 5.01 µM (active).
`O=C(N/N=C/c1cccc([N+](=O)[O-])c1)c1cc2c(ccc3ccccc32)o1` was tested, and the AC50 was “inactive”.
`COc1ccccc1CC(=O)Nc1cc2oc3ccccc3c2cc1OC` was tested, and the AC50 was 6.31 µM (active).
`O=c1c(-c2ccccc2)nc2cnc(N3CCOCC3)nc2n1C[C@H]1CCCO1` was tested, and the AC50 was “inactive”.
With `O=c1c2ccccc2nc2n1CCC2` the AC50 was “inactive”.
With `C#C[C@@]1(O)CC[C@@H]2[C@@H]3CCC4=C(CCC(=O)C4)[C@H]3CC[C@]21C` the AC50 was 0.0631 µM (active).
With `CCOC(=O)c1sc2c(c1C)c(=O)c(C(=O)OCC)cn2CC` the AC50 was “inactive”.
In the case of `Cc1cccc(N2CCN(c3ccc(NC(=O)/C=C(/C(=O)O)c4ccccc4)cc3)CC2)c1`, the AC50 is reported as 4.47 µM (active).
`O=C(Nc1ccccc1)N1CC[C@@]2(CCCN(C(=O)c3ccco3)C2)C1` was tested, and the AC50 was “inactive”.
`c1ccc2oc(C3=NCCN3)cc2c1` was tested, and the AC50 was “inactive”.
With `CCOC(=O)c1cccc2c1-c1ccccc1/C2=N/O` the AC50 was 7.94 µM (active).
In the case of `CCCCN(Cc1ccccc1)C(=O)c1cnc2n(c1=O)CCS2`, the AC50 is reported as “inactive”.
`CC(=O)O[C@@H](C)C[N+](C)(C)C` was tested, and the AC50 was “inactive”.
For `CCOC(=O)c1c(N2C(=O)Nc3cc(Cl)c(Cl)cc3N2O)sc2c1CCCCC2`, the AC50 was “inactive”.
For `N#CC(=C1CCCC1)c1nc(-c2ccccc2)cs1`, the AC50 was 1.41 µM (active).
With `Brc1ccc(-c2csc(N3CCC(c4ccccc4)C3)n2)cc1` (stereo not drawn) the AC50 was 10 µM (active).
For `Cc1cnc(CNc2cc(-c3cccnc3)ncn2)cn1`, the AC50 was “inactive”.
In the case of `CCN(CC)CCOC(=O)C1(C2CCCCC2)CCCCC1`, the AC50 is reported as “inactive”.
In the case of `COc1cc(N=C(N)N=C(N)N)c2ncccc2c1`, the activity, negative = inhibition is reported as 36.7% [at 11.4 µM].
For `C[C@H]1[C@H](C)OC(=O)C[C@H](O)C[C@H](O)C[C@H](O)CC[C@H](O)[C@H](O)CC(=O)C[C@H](O)[C@H](C(=O)O)[C@H](O)C[C@H](O[C@@H]2O[C@@H](C)[C@H](O)[C@@H](N)[C@@H]2O)C=CC=CC=CC=CCCC=CC=C[C@@](C)(O)[C@H]1O`, the activity, negative = inhibition was 33.3% [at 11.4 µM].
For `NC(=NCc1ccccc1)NC(=O)c1nc(Cl)c(N)nc1N`, the AC50 was “inactive”.
% is scaled to controls: 0 for no effect and ±100 for the full control effect.
